# Reference: PubChem BioAssay (NCATS)
# Several values for one entry are separate records, joined by “and”; a condition that tells them apart may be missing. Equal values may be shown once. Results filed as inconclusive are left out. Values without a mark were called inactive. Activity calls are given as the source filed them. The call rests on the fitted dose curve; in most records, active means well fitted cell-killing curve with a large enough effect; inconclusive means small, poorly fitted or top-dose-only effect; inactive means flat fitted curve, though single readings scatter.
# Assay: Cell Viability - Renal Proximal Tubule (AID 545); further: nearly all actives have a fitted effect of over 40% in size;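 on activity change, negative = cytotoxicity: 0% = DMSO only and -100% = 100 µM tamoxifen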
# Conditions: renal proximal tubule cells viability; activity change, negative = cytotoxicity: at 91.7 µM (top of the series)
# Description: NIH Chemical Genomics Center [NCGC]
# NIH Molecular Libraries Screening Centers Network [MLSCN]
# National Institutes of Environmental Health Sciences [NIEHS]
# National Toxicology Program [NTP]
# We have developed a 1536-well cell-based assay for quantitative high throughput screening (qHTS) against a number of cell lines to determine in vitro cytotoxicity of small molecules. This particular assay uses the renal proximal tubule cells which are derived from normal kidney cells freshly isolated from rat.
# NCGC Assay Protocol Summary:
# The CellTiter-Glo luminescent cell viability assay (Promega) is a homogeneous method to measure the number of viable cells in culture. The end point readout of this assay is based on quantitation of intracellular ATP, an indicator of metabolic activity, using the luciferase reaction. Luciferase catalyzes the oxidation of beetle Luciferin to oxyluciferin and light in the presence of ATP. The luminescent signal is proportional to amount of ATP present.
# Using the CellTiter-Glo luminescent cell viability assay, the amount of cellular ATP was measured in the renal proximal tubule cells with complete culture medium following compound treatment for 40 hours. The assay was performed in opaque white Kalypsys 1536-well plates. In the screen, tamoxifen and doxorubicin were used as positive controls. Library compounds were measured for their ability to cause acute toxicity in the cell line, as reflected by a decrease in intracellular ATP levels, in a concentration-dependent manner. […] AC50 values were determined from concentration-response data modeled with the standard Hill equation.
# qHTS protocol for CellTiter Glo renal proximal tubule cell assay
# [Step] [Parameter] [Value] [Description]
# 1. Reagent; 5 uL; 1000 renal proximal tubule cells/well
# 2. Time; 5 hr; 37 °C incubation
# 4. Controls; 23 nL; Tamoxifen 0.34 uM to 100 uM & Doxorubicin 0.02 nM to 100 uM
# 5. Time; 40 hr; 37 °C incubation
# 6. Reagent; 5 uL; CellTiter Glo reagent
# 7. Time; 20 min; Room Temperature
# 8. Detection; Luminescence; Viewlux plate reader
# Keywords: cell viability, cytotoxicity, renal proximal tubule cells, luminescence, NTPHTS, NTPHTS_NCGC, NIEHS, EPA, DSSTox, MLSMR, MLSCN, NIH Roadmap, qHTS, NCGC
# Potency means the concentration at half of the fitted maximal effect.
SMILES,"activity change, negative = cytotoxicity",Potency
ClC=C(Cl)Cl,"-4.93% [at 91.7 µM, primary cells of rat origin]",–
[Cl-].[Cl-].[Hg+2],–,316 nM (active)
Oc1cc(Cl)c(Cl)cc1Cl,-19.9%,–
COC1=CC(=O)O[C@@H](/C=C/c2ccccc2)C1,-12.1%,–
O=C1C2CC=CCC2C(=O)N1SC(Cl)(Cl)Cl (centres undefined),–,3.98 µM (active) and 3.16 µM (active)
C[C@]12CCC(=O)C[C@@H]1CC[C@@H]1[C@@H]2CC[C@]2(C)[C@@H](O)CC[C@@H]12,-21.5%,–
Clc1ccccc1Cl,"1.53% [at 91.7 µM, primary cells of rat origin]",–
C[C@H]1CCC[C@H](O)CCCCCc2cc(O)cc(O)c2C(=O)O1,0.00258%,–
CC(C)CCON=O,-2.64%,–
[O]=[Cr](=[O])([OH])[O][Cr](=[O])(=[O])[OH],–,2.51 µM (active) and 7.94 µM (active) and 501 nM (active)
O=C(O)C(Cl)(Cl)Cl,–,inactive
C[C@H]1CC[C@@H]2[C@@H](C)[C@H]3[C@H](C[C@H]4[C@@H]5CC=C6CC(O[C@@H]7O[C@H](CO)[C@H](O)[C@H](O[C@@H]8O[C@H](CO)[C@@H](O)[C@H](O)[C@H]8O)[C@H]7O[C@H]7O[C@@H](C)[C@H](O)[C@@H](O)[C@H]7O)CC[C@]6(C)[C@H]5CC[C@]34C)N2C1 (some centres undefined),-101% (active),–
C=CCN=C=S,"2.52% [at 91.7 µM, primary cells of rat origin]",–
O=CC=O,"-3.14% [at 91.7 µM, primary cells of rat origin]",–
O=C1CCO1,"8.1% [at 91.7 µM, primary cells of rat origin]",–
CCCCCCCCOC(=O)c1ccccc1C(=O)OCCCCCCCC,1.59%,–
S=C=S,"7.96% [at 91.7 µM, primary cells of rat origin]",–
O=C/C=C/c1ccccc1,–,inactive
NNC(N)=O,0.755%,–
CCOC(=O)c1ccccc1C(=O)OCC,–,inactive
O=Cc1ccco1,"0.818% [at 91.7 µM, primary cells of rat origin]",–
[O]=[Cd],"-2.89% [at 91.7 µM, primary cells of rat origin]",–
CC(C)(C)c1cc(O)ccc1O,–,inactive
ClC(Cl)(Cl)Cl,–,inactive
O=C1C=CC(=O)C=C1,-5.02%,–
COc1ccc2c(c1OC)C(=O)OC2C1c2cc3c(cc2CCN1C)OCO3 (centres undefined),-4.59%,–
CCCCCl,"-1.84% [at 91.7 µM, primary cells of rat origin]",–
ClCC1CO1 (centres undefined),"-1.5% [at 91.7 µM, primary cells of rat origin]",–
O=[N+]([O-])c1ccccc1,-9.72%,–
